Pf Dd2 inh: blocks in vitro growth of P. falciparum Dd2; P. falciparum Dd2 growth, SYBR Green, 72 h; AID 1347417; 4.3% of 120,000 active; Potency, µM (highest dose often 28.9 µM), usual class: inhibitors; active = well fitted inhibition curve with a large enough effect; also: nearly all actives have a fitted effect of over 65% in size
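Infected erythrocytes (Dd2, 0.3% parasitemia, 2.5% hematocrit final) are added to compound in RPMI-1640/Albumax II medium, grown 72 h at 37C in low oxygen, then lysed with saponin/Triton-X containing SYBR Green and read by fluorescence.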
Large screens that a line does not name were inactive. The sample as a whole holds a higher share of hits than the screen did.

CCOC(=O)c1c(C)[nH]c(C)c1S(=O)(=O)N(C)CC(=O)N1CCN(c2ccc(Cl)cc2)CC1	none
CCc1ccc2oc(C(=O)Nc3nc(-c4ccccc4)ns3)c(C)c2c1	none
Cc1ncc(CN2CCC(C(=O)Nc3cccc(-c4cc5ccccc5[nH]4)c3)CC2)cn1	Pf Dd2 inh 8.9µM
COc1ccc(CCNC(=O)c2ccc(-n3c(C)cc4c3CCC(C)C4)cc2)cc1OC (centres undefined)	none
O=C(c1cc(F)ccc1Cl)N1CCCC1c1nncn1Cc1ccncc1 (centres undefined)	none
CC1(CNC(=O)c2ccoc2)CCOCC1	none
Cn1cccc1C(=O)N1CCC(N2C[C@H](O)C[C@H]2C(=O)NCc2cccnc2)CC1	none
CCN1C(=O)CCC2(C(=O)Nc3ccc(C)cc3)CCCC=C12 (centres undefined)	none
Cc1ccc(-n2nc3c(N4CCC(C(=O)NCCc5ccccc5)CC4)nnc(C)c3c2C)cc1	Pf Dd2 inh 6.3µM
CC[C@H]1CN(C(=O)Nc2cccc(C(F)(F)F)c2)CC[C@H]1CC(=O)NCc1ccc(F)cc1	none
COc1ccc(Cl)cc1NC(=O)CSC1=Nc2ccccc2C2=NC(CC(=O)NCc3cccs3)C(=O)N12 (centres undefined)	Pf Dd2 inh 11µM
CN(Cc1ccccn1)Cc1ccccc1C(F)(F)F	none
Cc1c(O)cccc1C(=O)N1CCCN(Cc2ccc(F)cc2)C(C(C)C)C1 (centres undefined)	Pf Dd2 inh 3.98µM
COc1ccc(CCN2C(=O)N(c3ccc(C)cc3)C(=O)C2CC(=O)Nc2ccc(F)cc2)cc1 (centres undefined)	none
CS(=O)(=O)c1ccc(OCC2(CNCc3ccc(F)c(F)c3)C[C@@H](O)[C@@H](O)C2)cc1 (some centres undefined)	none
Cc1nc2cccnc2n1CC1CCCN(S(=O)(=O)c2ccc(C(C)C)cc2)C1 (centres undefined)	none
O=C1Nc2ccccc2CC12CN(Cc1cscn1)C2	none
CCN(CC)c1cc(CCC(=O)NCCN2CCCCCC2)ccn1	Pf Dd2 inh 3.5µM
CCOc1ccc(NC(=O)CSc2nnc(NC(=O)Nc3ccccc3)s2)cc1	none
COc1cccc(CN2C(=O)OC3(CCN(C(=O)CCc4cccnc4)CC3)C2(C)c2cccnc2)c1 (centres undefined)	none
CC(C)n1c(C2CCN(C(=O)CN3CCCCCC3)CC2)nn(C)c1=O	none
CCN1CCC(O)(c2csc(CN(CC)CC)n2)CC1	none
Fc1ccc2nc(CO[C@H]3CN(Cc4cccnc4)C[C@H]3F)[nH]c2c1	none
O=C(COc1ccccc1)N1CCC2(CC1)CN(Cc1ccccc1)CC2CO (centres undefined)	Pf Dd2 inh 5.01µM
CC(=O)N1CCC([C@@H]2CN(Cc3ccc(C(F)(F)F)cc3)C[C@H]2CO)CC1	none
CCS[C@H]1CCN2C(=O)c3ccccc3NC(=O)[C@H]12	none
O=C(NC1CCCC1)c1ccc2c(c1)N(S(=O)(=O)c1ccccc1)CC2	none
CN(C)C[C@@H]1CN(C2CCOCC2)C[C@H]1NC(=O)C1CC1	none
O=C(CSc1nc(-c2cccc(F)c2)[nH]c1-c1ccccc1)Nc1ccc2c(c1)OCCO2	Pf Dd2 inh 11.2µM
CN1CC(=O)N(C2CCCNCC2)Cc2c1ncnc2N1CCC(N2CCOCC2)CC1 (centres undefined)	none
Cc1ccc(C(=O)Nc2nc3n(n2)C(c2ccccc2)C=C(c2ccccc2)N3)cc1 (centres undefined)	Pf Dd2 inh 11µM
CC(=O)N1CCN(C(=O)C[C@@H]2C[C@@H](C(C)C)[C@H](CNC(=O)C3CC3)C=C2C)CC1	none
COc1ccc(-c2cnc3[nH]cc(CC(=O)Nc4ccc(OC)nc4)c3c2)cc1	Pf Dd2 inh 11µM
Cc1noc(C)c1CN1CCC(NC(=O)C2CCC2)CC1	none
O=C(CCc1nnn2c1CN(C(=O)Cc1c[nH]c3ccccc13)CC2)N1CCCC1	none
Cc1ccc(C2C=C(c3ccccc3)Nc3nc(NS(=O)(=O)c4ccccc4)nn32)cc1 (centres undefined)	none
COc1ccccc1CN1COc2ccc3c(C)cc(=O)oc3c2C1	Pf Dd2 inh 7.08µM
CC(=O)N1CCc2cc(Br)cc(S(=O)(=O)CCC(=O)N3CCN(c4cccc(C)c4C)CC3)c21	none
O=C(NC1CCN(c2cc(-c3ccccc3)[nH]n2)CC1)c1ccc(Cl)cc1	none
CCOc1cc(=O)n2c(c1C(=O)Nc1ccc(SC)cc1)CCCC2	none
O=C(NCc1ccccc1)N1CCC(N(C(=O)C2CC2)C2CCOCC2)CC1	none
C[S+](=O)([O-])c1ccc(-c2nccc3c(=O)cc(-c4cccnc4)oc23)cc1	none
COc1ccccc1NC(=O)Cn1c(=O)n(Cc2ccccc2)c(=O)c2c3c(sc21)CN(C(C)=O)CC3	none
Cc1cc(=O)n(CC(=O)Nc2ccccc2F)c(-c2ccc(Cl)cc2)n1	none
COc1ccc(C(=O)N2CCC(Cc3nc(-c4ccc(F)cc4)no3)CC2)cc1F	none
COc1cccc(-c2noc(N3CCCC3)n2)c1OC	none
O=C(CCS(=O)(=O)c1cc(Br)cc2c1N(C(=O)C1CC1)CC2)Nc1ccc(F)cc1	Pf Dd2 inh 4µM
COc1ccc(C(=O)N2CCCC(c3nc(-c4ccccc4)no3)CCNC(=O)CC2)c(OC)c1 (centres undefined)	Pf Dd2 inh 7.1µM
COC(=O)COc1ccc(C(=O)N[C@@H]2CN(C(=O)NC(C)C)CCC[C@H]2O)cc1	none
O=C(C1CC1)N1CCC(c2noc(-c3cnccn3)n2)C1 (centres undefined)	none
CCCN1CC[C@H]2COC(=O)N2c2cc(F)ccc2C1	none
Cc1cnc(CCNC(=O)c2n[nH]c(=O)c3ccccc23)n1C1CCC1	none
FC(F)(F)c1cccc(Nc2ncc(-c3cccnc3)c3c2OCC3)c1	Pf Dd2 inh 8.9µM
CSc1nc2c([nH]c3ccccc32)c(=O)n1-c1ccc(C)cc1	none
CCc1ccc(Cn2nnc(C(=O)Nc3ccc(C)cc3)c2N)cc1	none
COc1ccc(-c2nnc(SCC(=O)NCc3ccccc3)nc2-c2ccc(OC)c(OC)c2)cc1OC	Pf Dd2 inh 8.9µM
CCc1ccc(C2CC(C(=O)NC(C)c3ccccc3)CN(C(=O)c3ccoc3)C2)cc1 (centres undefined)	none
CCn1cc(S(=O)(=O)N2CCC(Cc3nc(-c4cccnc4)n[nH]3)C2)cn1 (centres undefined)	none
COCCN1C(=O)c2ccccc2C(C(=O)Nc2ccc3c(c2)OCO3)C12CCCC2 (centres undefined)	Pf Dd2 inh 12.6µM
CN1CCN(c2nc3c(c(=O)[nH]2)CCN(Cc2ccc(F)cc2Cl)CC3)CC1	none
Cn1nc(C(=O)N2CCc3nn(CC4CC4)c(=O)n3CC2)c2ccccc21	none
Cc1noc(C)c1-c1cc2cc(CN(C)C)oc2c(-c2ccc([S+](C)(=O)[O-])cc2)n1	Pf Dd2 inh 8.91µM
COc1ccc(-c2cc(C(=O)NCc3cnn(C)c3)c3c(c2)N(C)CCO3)cc1	none
COCc1nc(CCNC(=O)NC2CCCCC2)no1	none
O=C(c1ccc(CC2CCNCC2)cc1)N1CCCC1	none
O=C(c1coc(COc2ccc(F)cc2Cl)n1)N1CCCCO1	none
Cc1cc2c(cc1C(=O)N1C[C@@H](CN(C)CCO)[C@@H](CO)C1)OCCO2	none
COC[C@H]1CCCN1[C@@H]1[C@H](O)[C@H](CO)O[C@@H]1CNS(=O)(=O)c1cccs1	none
CC1=C(C(=O)Nc2cccnc2)C(c2ccc(Cl)cc2)n2nc(-c3ccccc3)nc2N1 (centres undefined)	none
